PLK1 PBD block: qHTS for Inhibitors of PLK1-PDB (polo-like kinase 1 - polo-box domain): Primary Screen | 360,000 tested, 2.8% active | Plk1 PBD binding of FITC phosphopeptide, fluorescence polarization | Potency, µM, for inactives: max response, negative = inhibition, usual class: inhibitors | Serine/threonine-protein kinase PLK1 (Homo sapiens), P53350 | AID 720504, 2013; also: series mostly up to about 57 µM; % is scaled to controls: 0 for no effect and ±100 for the full control effect; nearly all actives have a fitted effect of over 65% in size
JMJD2A Tudor inh: qHTS Assay for Inhibitors of JMJD2A-Tudor Domain; 390,000 tested, 4.4% active; AlphaScreen JMJD2A-Tudor / H3K4me3 peptide binding; Lysine-specific demethylase 4A (Homo sapiens), O75164; Potency, µM (doses to about 114 µM), without a hit: top-dose activity change, negative = inhibition, actives largely listed as inhibitors; AID 504339, 2011; also: % is scaled to controls: 0 for no effect and ±100 for the full control effect; nearly all actives have a fitted effect of over 50% in size
Sfp inh: qHTS Assay for Inhibitors of Bacillus subtilis Sfp phosphopantetheinyl transferase (PPTase); Biochemical Sfp PPTase activity, qHTS; Potency, µM, without a hit: largest response in the series, negative = inhibition, actives largely listed as inhibitors; 310,000 tested, 3.5% active;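 also: the enzyme is Sfp with the accession as filed and its product quenches rhodamine fluorescence; 0% = enzyme reaction without inhibitor and -100% = no enzyme wells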
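After 15 min at room temperature with compound, 15 nM Sfp received 5 uM rhodamine-CoA plus 12.5 uM BHQ-2-ybbR (50 mM Hepes pH 7.6, 10 mM MgCl2). Rate came from the fluorescence difference over 30 min, ex 525/em 598 nm.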
G9a block: qHTS Assay for Inhibitors of Histone Lysine Methyltransferase G9a. Histone-lysine N-methyltransferase EHMT2 (Homo sapiens), Q96KQ7. G9a H3K9 monomethylation, AlphaScreen, 2 h. Potency, µM (top dose mostly 102 µM), without a hit: at the highest dose activity, negative = inhibition, most hits filed as inhibitors. 350,000 tested, 8.8% active. AID 504332, 2011; also: % is scaled to controls: 0 for no effect and ±100 for the full control effect; nearly all actives have a fitted effect of over 75% in size
Target sequence (Q96KQ7 913-1193 limits assumed): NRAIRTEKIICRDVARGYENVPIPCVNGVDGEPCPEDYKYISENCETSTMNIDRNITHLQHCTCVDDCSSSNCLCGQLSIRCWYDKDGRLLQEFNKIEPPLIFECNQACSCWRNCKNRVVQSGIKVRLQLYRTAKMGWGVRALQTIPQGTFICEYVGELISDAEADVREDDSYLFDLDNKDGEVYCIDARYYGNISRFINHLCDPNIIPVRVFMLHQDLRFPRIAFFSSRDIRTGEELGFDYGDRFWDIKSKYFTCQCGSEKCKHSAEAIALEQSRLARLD
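G9a (20 nM) was preincubated 15 min with compound, then reacted 2 h at room temperature with 500 nM biotin-H3K9 peptide and 20 µM SAM. Monomethyl-H3K9 detected by AlphaScreen using anti-H3K9me1 antibody.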
HP1b chromo inh: HTS for Inhibitors of HP1-beta Chromodomain Interactions with Methylated Histone Tails; AlphaScreen HP1-beta / biotin-H3K9me3 peptide binding; Potency, µM (series often up to 114 µM), for the others: top-dose activity change, negative = inhibition, usual class: inhibitors; 390,000 tested, 0.56% active; AID 540317, 2011; also: nearly all actives have a fitted effect of over 70% in size
Target sequence (P83916 whole entry, looked up): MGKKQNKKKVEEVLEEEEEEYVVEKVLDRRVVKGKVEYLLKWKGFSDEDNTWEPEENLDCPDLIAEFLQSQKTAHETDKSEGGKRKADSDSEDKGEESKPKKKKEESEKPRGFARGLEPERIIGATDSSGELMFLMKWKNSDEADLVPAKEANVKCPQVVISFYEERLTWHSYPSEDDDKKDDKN
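HP1-beta protein (50 nM final) preincubated 30 min at room temperature with biotinylated H3(1-18)K9me3 peptide (50 nM) in PBS pH 7.4, 0.01% Tween-20, then compound added for 30 min. AlphaScreen streptavidin donor/nickel chelate acceptor beads (10 ug/mL final), 30 min dark, luminescence read.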
BAZ2B block: qHTS Assay for Inhibitors of BAZ2B. Bromodomain adjacent to zinc finger domain protein 2B (Homo sapiens), Q9UIF8. AlphaScreen BAZ2B-H3K14Ac peptide displacement. Potency, µM (top dose mostly 114 µM), without a hit: top-dose activity change, negative = inhibition, actives largely listed as inhibitors. 360,000 tested, 4.4% active. AID 504333, 2011; also: % is scaled to controls: 0 for no effect and ±100 for the full control effect; nearly all actives have a fitted effect of over 60% in size
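Protein-peptide AlphaScreen: BAZ2B 50 nM, b-H3K14Ac 50 nM, 1x PBS pH 7.4 + 0.01% Tween-20. Preincubation 30 min RT; cpd 30 min RT (top 110 uM); beads 20 min RT, light-protected.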
* hit, by the source's call; [ ] = dose if it differs, or a comment. Most compounds without a hit are left out; they make up all but 12% or so of the library. Calls follow the shape of the dose curve; as a rule, active = well fitted curve in the direction sought with a large enough effect; inconclusive = small, poorly fitted or top-dose-only effect, or another doubt; inactive = no such curve, though single readings can be large; an effect the other way counts as inactive or inconclusive. Potency is read from the fitted curve at half-maximal effect.

Results for CNC(=O)c1sccc1Oc1ccc(F)cc1[N+](=O)[O-] ?
PLK1 PBD block: 27µM*; JMJD2A Tudor inh: -19%; Sfp inh: -6%; G9a block: -3%; HP1b chromo inh: -18%; BAZ2B block: inconclusive

What do the screens show for `O=C(CSc1nnc(-c2ccncc2)n1-c1ccccc1)Nc1ccc(C(=O)O)cc1`?
PLK1 PBD block: -17%; JMJD2A Tudor inh: -9%; Sfp inh: -16%; G9a block: 50µM*; HP1b chromo inh: 3%; BAZ2B block: 4%

How did CCS(=O)(=O)c1ccc(OC)c(N=Nc2ccc(O)c3ncccc23)c1 do in these assays?
PLK1 PBD block: 9%; JMJD2A Tudor inh: 40µM*; Sfp inh: -19%; G9a block: 14µM*; HP1b chromo inh: -2%; BAZ2B block: 8.9µM*

What do the screens show for `O=C(C1CCCN(S(=O)(=O)c2cccs2)C1)N1CCN(c2cccc(Cl)c2)CC1` (centres undefined)?
JMJD2A Tudor inh: -17%; G9a block: -18%[59 µM]; HP1b chromo inh: 23%; BAZ2B block: -11%

What do the screens show for `O=C(/C=C\c1ccco1)NC(=S)Nc1ccccc1O`?
PLK1 PBD block: inconclusive; JMJD2A Tudor inh: -12%[11.4 µM]; Sfp inh: inconclusive; G9a block: 45µM*; HP1b chromo inh: -12%; BAZ2B block: 50µM*

What do the screens show for `O=C(c1ccc(=O)oc1)N1CCCc2ccccc21`?
PLK1 PBD block: inconclusive; JMJD2A Tudor inh: 50µM*; Sfp inh: inconclusive; G9a block: inconclusive; HP1b chromo inh: -49%; BAZ2B block: 45µM*

What do the screens show for `COc1ccc(NC(=O)COC(=O)c2ccc3ccccc3n2)cc1`?
PLK1 PBD block: 1%; JMJD2A Tudor inh: -3%; G9a block: -3%[59 µM]; HP1b chromo inh: 22%; BAZ2B block: 4%

How did COC(=O)[C@@]12CCCN1[C@H](c1ccc(-c3ccc(OC)cc3)cc1)[C@@H]1C(=O)N(C)C(=O)[C@@H]12 do in these assays?
PLK1 PBD block: 3%; JMJD2A Tudor inh: -27%; G9a block: 4%[2.33 µM]; HP1b chromo inh: 29%; BAZ2B block: -27%

How did O=C(Nc1nc2c(s1)CCCC2)c1cc(-c2ccccc2)nc2ccccc12 do in these assays?
PLK1 PBD block: -2%; JMJD2A Tudor inh: -32%; Sfp inh: -10%; G9a block: 13µM*; HP1b chromo inh: -4%; BAZ2B block: -33%

Results for COc1ccc(CCNC(=O)CN2CCC(C(N)=O)CC2)cc1 ?
PLK1 PBD block: -6%; JMJD2A Tudor inh: 11%[57.1 µM]; Sfp inh: -14%; G9a block: 29%; HP1b chromo inh: 19%; BAZ2B block: 13%

Results for O=C(Cc1c(F)cccc1Cl)N1CCOCC1 ?
PLK1 PBD block: 7%; JMJD2A Tudor inh: 3%; Sfp inh: 20%; G9a block: -36%; HP1b chromo inh: 34%; BAZ2B block: -2%

How did CCOC(=O)NC(=O)CSc1nc(-c2ccc(C)c(C)c2)cn1-c1ccccc1 do in these assays?
PLK1 PBD block: -6%; JMJD2A Tudor inh: inconclusive; Sfp inh: -14%; G9a block: 7.9µM*; HP1b chromo inh: inconclusive; BAZ2B block: 35µM*

Results for Nc1cc(C(F)(F)F)ccc1S(=O)(=O)Nc1cccc2c1NCCC2 ?
JMJD2A Tudor inh: inconclusive; HP1b chromo inh: 12%

What do the screens show for `Cc1ccsc1/C=C1/C(=O)NN(c2ccccc2)C1=O`?
PLK1 PBD block: -21%; JMJD2A Tudor inh: inconclusive; Sfp inh: 11%; G9a block: -19%[59 µM]; HP1b chromo inh: -17%; BAZ2B block: inconclusive

How did CCCCC1Cc2[nH][nH]c(=O)c2C(c2ccc(F)cc2)O1 (centres undefined) do in these assays?
PLK1 PBD block: 8.4µM*

Results for CC(Sc1n[nH]c(-c2ccccc2)n1)C(=O)c1c(N)n(C)c(=O)n(C)c1=O (centres undefined) ?
PLK1 PBD block: -8%; JMJD2A Tudor inh: 0%; G9a block: 50µM*; HP1b chromo inh: 31%; BAZ2B block: 4%

Screens (PubChem)
